TNAP act mid DEA = activates human TNAP at intermediate phosphate acceptor concentration; P05186; purified TNAP, CDP-star luminescence, 100 mM DEA, 30 min; hits give high values; scale: 0 levamisole-inhibited, 1 vehicle-only enzyme; activation factor at 20 µM; 64,000 tested, under 10 active;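 active means activation factor of at least 2 at 20 µM, relative to controls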
Mac1 fbg enh = CD11b/CD18-fibrinogen binding enhancement; P05107+P11215; K562 CD11b/CD18 adhesion to fibrinogen, ATPlite luminescence; 93,000 tested, 0.07% active; activation, % at 10 µM;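 active means 10 µM primary screen giving 50% or more activity, confirmed by 40% or more on retest at that dose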
Target sequence (P05107 whole entry, looked up, other chains not shown): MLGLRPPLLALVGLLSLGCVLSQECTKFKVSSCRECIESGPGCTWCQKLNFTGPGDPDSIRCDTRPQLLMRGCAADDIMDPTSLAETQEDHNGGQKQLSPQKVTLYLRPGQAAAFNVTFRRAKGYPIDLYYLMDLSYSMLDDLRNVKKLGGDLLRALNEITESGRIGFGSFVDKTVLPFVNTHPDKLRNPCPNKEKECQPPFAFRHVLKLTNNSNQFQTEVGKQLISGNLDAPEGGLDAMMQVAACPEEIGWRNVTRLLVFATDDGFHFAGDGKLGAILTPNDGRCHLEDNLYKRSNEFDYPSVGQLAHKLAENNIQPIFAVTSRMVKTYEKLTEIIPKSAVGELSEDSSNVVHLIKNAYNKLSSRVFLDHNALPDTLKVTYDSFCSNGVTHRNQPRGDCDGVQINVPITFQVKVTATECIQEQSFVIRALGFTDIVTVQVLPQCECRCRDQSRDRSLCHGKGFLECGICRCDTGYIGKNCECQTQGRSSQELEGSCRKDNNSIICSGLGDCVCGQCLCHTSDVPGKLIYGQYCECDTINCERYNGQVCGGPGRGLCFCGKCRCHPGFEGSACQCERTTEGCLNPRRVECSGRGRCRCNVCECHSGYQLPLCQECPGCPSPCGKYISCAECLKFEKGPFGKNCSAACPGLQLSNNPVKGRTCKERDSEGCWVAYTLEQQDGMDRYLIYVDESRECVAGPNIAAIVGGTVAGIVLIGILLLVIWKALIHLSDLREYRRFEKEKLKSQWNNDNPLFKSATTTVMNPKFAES
Mac1 fbg inh = blocks human CD11b/CD18 adhesion to fibrinogen; 93,000 tested, 0.54% active; K562 CD11b/CD18 adhesion to fibrinogen, ATPlite luminescence; Mn2+ added to activate the integrin; P05107+P11215; inhibition, % at 10 µM;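 active means primary inhibition of 50% or more at 10 µM, then 40% or more on retest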
Phagocyt inh = macrophage phagocytosis inhibition; AID 1029; inhibition, % at 5 µM; 110,000 tested, 0.07% active; J774A.1 macrophage IgG-bead phagocytosis, imaging;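 active means inhibition above the mean of the plate negative controls plus 5 SD, cut at about 13% in these data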;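 further: phagocytic index as fraction of beads internalized from green versus red external bead signal; plate controls were DMSO negative control for no effect and cytochalasin-D positive control for full effect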
FAK blocker = blocks human focal adhesion kinase activity; 97,000 tested, 0.84% active; inhibition, %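 (tested at 7 µM)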; Q05397; biochemical FAK kinase activity assay;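 further: 0% = DMSO and 100% = reference compound high control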
FAK inh conf = FAK (human) inhibition confirmed. shares compounds with FAK blocker. FAK kinase biochemical inhibition assay. inhibition, % at 7 µM. 750 tested, 28% active. AID 794
Active calls of the source: *; nt = no result shown. An excerpt weighted towards active compounds, which were near 0.96% of everything screened. Unless noted, no stated cut-off is given here; in the data, active means inhibition above about 19%; inactive means the rest.

SMILES	TNAP act mid DEA	Mac1 fbg enh	Mac1 fbg inh	Phagocyt inh	FAK blocker	FAK inh conf
Cc1cc(C)c(NC(=O)CC(C)(C)C)c(Cl)c1	nt	-1.2	5.4	-0.9	72.7*	1.9
O=C(O)CCC(=O)Nc1ccccc1C(=O)NCc1ccccc1	nt	nt	nt	-7.2	nt	nt
Oc1ccc(N=Cc2ccc(-c3cccs3)s2)cc1	1	-4.4	0.3	-0.2	42.6*	1.8
COC(=O)c1ccccc1NC(=O)c1cccc(COc2ccccc2Cl)c1	nt	-1.5	16.2	0.7	22.9*	0.3
COc1ccc(-c2cn[nH]c2N)cc1	nt	-4.6	-4.8	nt	6.3	nt
O=C(O)c1cc([N+](=O)[O-])ccc1N1CCC(Cc2ccccc2)CC1	nt	-1.2	-14.0	-10.2	nt	nt
CCOC(=O)N1CCC(NC(=O)c2cccc3c2C(=O)N(c2ccc(OC)cc2)C3)CC1	0.9	63.0	-12.1	0.0	43.7*	11.0
COC(=O)Cc1ccc(NC(=O)c2ccc(C)c(C)c2)cc1	nt	-6.8	11.1	0.4	1.5	nt
O=C(CNC(=O)c1ccco1)NCC(=O)OCc1ccc(Cl)cc1	nt	2.1	3.9	-0.2	39.5*	0.8
CCC(C)n1c(NC(=O)c2ccccc2)c(C#N)c2nc3ccccc3nc21 (centres undefined)	nt	nt	nt	nt	24.7*	-2.9
CC/C(=N\N=C1\SC(C)C(=O)N1Cc1ccco1)c1ccccc1 (centres undefined)	nt	nt	nt	-4.3	nt	nt
CCOC(=O)c1cnn(-c2ncnc3sc4c(c23)CCC4)c1N	1	-1.6	-6.8	-0.7	25.6*	17.1
COc1ccc(-c2nnn(CC(=O)N3CCOCC3)n2)cc1	nt	-1.5	1.4	-0.1	0.1	nt
Clc1ccc2[nH]c3c(NCCCN4CCOCC4)ncnc3c2c1	1.1	-0.4	14.7	0.0	12.2	nt
O=c1[nH]cnc2sc3c(c12)CCCC3	0.8	8.0	24.5	0.2	25.9*	9.5
COc1ccc(-c2[nH]ncc2/C=N\NS(=O)(=O)c2ccccc2)cc1OC	nt	-3.8	-22.9	-0.6	22.1*	14.6
CCC(=O)N(Cc1ccco1)c1nc(C(=O)Nc2ccc(Cl)cc2)c(C)s1	nt	-1.6	5.1	-5.5	nt	nt
O=C(/C=C/c1ccc(O)cc1)c1ccc(NC2=C(N3CCCCC3)C(=O)c3ccccc3C2=O)cc1	nt	13.1	23.8	3.0	30.5*	2.4
O=c1[nH]c2ccccc2cc1-c1noc(-c2cccnc2)n1	0.9	-4.3	2.9	1.2	6.9	nt
COc1ccc(C(=O)Nc2ccc(N3CCCC3)cc2)cc1	nt	67.2	5.5	0.0	32.0*	13.0
O=C(Nc1ccc(-n2nncc2-c2ccco2)cc1)c1cc2ccccc2oc1=O	0.9	168.4*	-7.3	0.2	81.8*	78.2*
CCCN(CCC)CCNc1c(N2CCN(C(=O)OCC)CC2)c(=O)c1=O	1	-1.6	-11.7	-1.0	-0.6	nt
O=C(Nc1ccccc1C(=O)NCc1ccc(Cl)cc1)c1ccco1	0.9	1.6	-1.4	0.8	27.3*	2.0
CC1CCCCN1C(=O)CSc1ccc(-c2ccc(F)cc2)nn1 (centres undefined)	1	0.7	-0.2	-0.8	26.2*	9.8
COc1cccc(C(=O)/C=C/Nc2ccc(NC(C)=O)cc2)c1	nt	0.2	-5.1	nt	nt	nt
SMILES	TNAP act mid DEA	Mac1 fbg enh	Mac1 fbg inh	Phagocyt inh	FAK blocker	FAK inh conf
CCN(CC)S(=O)(=O)c1cccc(C(=O)OCC(=O)c2ccc3c(c2)OCCO3)c1	nt	nt	nt	0.0	nt	nt
CC(=O)N(/N=C1\Sc2ccccc2C1=O)c1cccc(C)c1	nt	-1.3	17.7	-0.2	19.3*	15.8
O=c1[nH]c2ccccc2n1CCCSc1cnc2ccccc2n1	nt	16.9	4.2	-1.4	41.8*	14.4
CCC(=O)Nc1ccc(S(=O)(=O)Nc2cc(C)on2)cc1	nt	3.1	-2.0	-1.6	33.6*	0.1
O=C(N/N=C/C=C/c1ccccc1)c1cc2c(ccc3ccccc32)o1	nt	nt	nt	nt	41.9*	17.4
CCOc1cc(C(=S)N2CCCC2)ccc1OCC(=O)Nc1c(C)cc(C)cc1C	nt	nt	nt	nt	-5.2	nt
O=C(OCC(=O)N1CCN(C(=O)c2ccco2)CC1)c1sc2cc(F)ccc2c1Cl	1	5.6	-16.5	0.0	-1.4	nt
O=C(OCC(=O)N1CCN(C(=O)c2ccco2)CC1)c1cc(-c2ccco2)nc2ccccc12	nt	0.9	6.2	1.6	69.2*	17.0
COc1ccc(CCNC(=O)CN(C2CCCCC2)S(C)(=O)=O)cc1OC	1	-5.5	12.0	2.5	20.4*	1.0
Cc1n[nH]c(C)c1CCc1nc2c3ccccc3nc(SCC(=O)Nc3ccccc3F)n2n1	nt	18.1	-18.9	-1.0	21.1*	15.8
O=C(NCC1CCCO1)c1sc(=S)n2c1[nH]c(=O)c1ccc(C(=O)N3CCCCC3)cc12 (centres undefined)	0.9	-1.4	6.9	-1.4	-5.3	nt
O=C(Cn1c(=O)oc2cc(S(=O)(=O)N3CCCC3)ccc21)Nc1cccc(C(F)(F)F)c1	1	-4.8	13.3	1.3	25.6*	9.3
CCOc1ccc2nc(SCC(=O)N3CCCCCC3)c(C#N)cc2c1	0.8	-0.9	6.4	0.0	24.7*	9.2
CCCCCn1c(=NC(C)=O)c(C#N)cc2c(=O)n3cccc(C)c3nc21	1	nt	nt	nt	nt	nt
Cc1cc(OCC(=O)NCC(C)C)cc(C)c1Br	nt	-2.9	11.9	0.6	1.9	nt
CC(=O)N1CCN(c2ccc(Nc3ncnc4c3oc3ccccc34)cc2)CC1	1	2.0	39.9	0.9	23.8*	16.3
CCOC(=O)C1CCN(c2cc(=O)n(Cc3ccc(F)cc3)c(=O)[nH]2)CC1	0.9	-3.5	-11.4	-1.0	nt	nt
COc1ccc(NC(=O)OCCn2c([N+](=O)[O-])cnc2C)cc1	nt	10.5	-2.1	-13.2	nt	nt
CC(Sc1nc(NCc2ccccc2)nc(N(C)C)n1)C(=O)Nc1ccccc1 (centres undefined)	nt	2.4	5.2	0.8	22.3*	10.4
Cc1nn2c(c1-c1ccccc1)NC1=C(C(=O)CCC1)C2c1ccccc1 (centres undefined)	nt	nt	nt	nt	24.6*	21.5*
Cc1ccc(C)c(-n2cc[nH]c2=S)c1	nt	0.4	4.7	-3.7	nt	nt
CCOc1ccc(C(=O)Nc2ccc(N3CCCC3)cc2)cc1	0.9	102.6	-5.7	1.8	17.5	nt
COc1ccc(-c2nc3ccc(N4CCCC4)cc3c(=O)[nH]2)cc1OC	nt	41.0	-7.3	-1.8	28.4*	10.5
CC(C)(C)CC(=O)Nc1nnc(C(F)(F)F)s1	nt	nt	nt	nt	-0.7	nt
CCN1CCCC1CNc1ncnc2c1[nH]c1ccc(Cl)cc12 (centres undefined)	0.9	-5.0	13.1	0.1	20.8*	2.2
O=C1C(Nc2ccccc2)=C(N2CCCCC2)C(=O)c2ccccc21	nt	nt	nt	nt	22.8*	4.0
Cc1cc(C)cc(OCC(=O)Nc2ccc(N3CCCC3)cc2)c1	0.9	72.8	-11.2	0.4	38.6*	40.2*
C=CCn1cc(/C=N\NC(=O)c2cc3c(ccc4ccccc43)o2)c2ccccc21	nt	nt	nt	nt	1.6	nt
COc1ccc(-c2cc(C)nc(SCc3cccc(C(=O)O)c3)n2)cc1	nt	nt	nt	-2.1	nt	nt
